# Reference: PubChem BioAssay AID1159580 (chemical genetic matrix, 2015)
# Among all 5,500 compounds or so, about 2,000 (36%) were called active. Not shown: some 18% with an inconclusive outcome. The list shows a part of the results. A number with no mark means an inactive call. No stated cut-off is given here; in the data, active means normalized growth mostly below about 0.91 (no sharp cut-off); inconclusive means no clear call, values can overlap the other calls; inactive means mostly above about 0.92.
# Assay: chemical genetic growth profiling, strain panel (AID 1159580);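 further: tested at 20 µM; growth read once vehicle control cultures reached saturation at 30 °C; 1 = growth at the plate median or of vehicle wells; lower values mean less growth of the strain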
# Details: growth OD
smiles,measurement,setting,value
O=C(O)CF,normalized growth,"S. cerevisiae deletion strains, locus YJR043C, strain POL32, hits give low values",0.984
same,normalized growth,"S. cerevisiae deletion strains, locus YJR075W, strain HOC1, hits give low values",0.992
same,normalized growth,"S. cerevisiae deletion strains, locus YKL009W, strain mrt4, hits give low values",0.915
same,normalized growth,"S. cerevisiae deletion strains, locus YKL068W, hits give low values",1.01
same,normalized growth,"S. cerevisiae deletion strains, locus YKL085W, strain MDH1 (second series), hits give low values",1
same,normalized growth,"S. cerevisiae deletion strains, locus YKL085W, strain MDH1, hits give low values",1
same,normalized growth,"S. cerevisiae deletion strains, locus YKL160W, strain elf1, hits give low values",0.988
same,normalized growth,"S. cerevisiae deletion strains, locus YKL190W, strain CNB1, hits give low values",1
same,normalized growth,"S. cerevisiae deletion strains, locus YKR001C, strain vps1, hits give low values",0.976
same,normalized growth,"S. cerevisiae deletion strains, locus YKR026C, strain gcn3, hits give low values",1.03
same,normalized growth,"S. cerevisiae deletion strains, locus YKR091W, strain srl3, hits give low values",1.02
same,normalized growth,"S. cerevisiae deletion strains, locus YLL001W, strain dnm1, hits give low values",1.02
same,normalized growth,"S. cerevisiae deletion strains, locus YLL026W, hits give low values",1.01
same,normalized growth,"S. cerevisiae deletion strains, locus YLL041C, strain sdh2, hits give low values",1.03
same,normalized growth,"S. cerevisiae deletion strains, locus YLR027C, strain aat2, hits give low values",1.01
same,normalized growth,"S. cerevisiae deletion strains, locus YLR039C, strain RIC1, hits give low values",0.997
same,normalized growth,"S. cerevisiae deletion strains, locus YLR058C, strain SHM2, hits give low values",0.993
same,normalized growth,"S. cerevisiae deletion strains, locus YLR102C, strain apc9, hits give low values",0.99
same,normalized growth,"S. cerevisiae deletion strains, locus YLR221C, strain rsa3, hits give low values",1.03
same,normalized growth,"S. cerevisiae deletion strains, locus YLR258W, strain gsy2, hits give low values",1.04
same,normalized growth,"S. cerevisiae deletion strains, locus YLR262C, strain YPT6 (second series), hits give low values",1.04
same,normalized growth,"S. cerevisiae deletion strains, locus YLR262C, strain YPT6, hits give low values",1.01
same,normalized growth,"S. cerevisiae deletion strains, locus YLR268W, strain sec22, hits give low values",0.974
same,normalized growth,"S. cerevisiae deletion strains, locus YLR320W, strain mms22, hits give low values",1.04
same,normalized growth,"S. cerevisiae deletion strains, locus YLR330W, strain CHS5, hits give low values",0.991
same,normalized growth,"S. cerevisiae deletion strains, locus YLR342W, strain FKS1 (second series), hits give low values",0.989
same,normalized growth,"S. cerevisiae deletion strains, locus YLR342W, strain FKS1, hits give low values",1.02
same,normalized growth,"S. cerevisiae deletion strains, locus YLR357W, strain rsc2, hits give low values",1.02
same,normalized growth,"S. cerevisiae deletion strains, locus YLR370C, strain arc18, hits give low values",1.04
same,normalized growth,"S. cerevisiae deletion strains, locus YLR371W, strain rom2, hits give low values",0.968
same,normalized growth,"S. cerevisiae deletion strains, locus YLR384C, strain iki3, hits give low values",1.02
same,normalized growth,"S. cerevisiae deletion strains, locus YLR418C, strain cdc73, hits give low values",1.04
same,normalized growth,"S. cerevisiae deletion strains, locus YML016C, strain PPZ1, hits give low values",0.99
same,normalized growth,"S. cerevisiae deletion strains, locus YML032C, strain rad52, hits give low values",0.947
same,normalized growth,"S. cerevisiae deletion strains, locus YML120C, strain ndi1, hits give low values",1.04
same,normalized growth,"S. cerevisiae deletion strains, locus YML124C, strain tub3, hits give low values",0.985
same,normalized growth,"S. cerevisiae deletion strains, locus YMR058W, strain fet3, hits give low values",1.02
same,normalized growth,"S. cerevisiae deletion strains, locus YMR078C, strain ctf18, hits give low values",0.984
same,normalized growth,"S. cerevisiae deletion strains, locus YMR125W, strain sto1, hits give low values",0.986
same,normalized growth,"S. cerevisiae deletion strains, locus YMR129W, hits give low values",1.02
same,normalized growth,"S. cerevisiae deletion strains, locus YMR205C, strain PFK2, hits give low values",1.02
same,normalized growth,"S. cerevisiae deletion strains, locus YMR223W, strain ubp8, hits give low values",0.94
same,normalized growth,"S. cerevisiae deletion strains, locus YMR231W, strain pep5, hits give low values",1.02
same,normalized growth,"S. cerevisiae deletion strains, locus YMR263W, strain SAP30, hits give low values",1.02
same,normalized growth,"S. cerevisiae deletion strains, locus YMR307W, strain GAS1, hits give low values",0.945
same,normalized growth,"S. cerevisiae deletion strains, locus YNL067W, strain RPL9B, hits give low values",1.02
same,normalized growth,"S. cerevisiae deletion strains, locus YNL071W, strain lat1, hits give low values",1.03
same,normalized growth,"S. cerevisiae deletion strains, locus YNL128W, strain TEP1, hits give low values",1.01
same,normalized growth,"S. cerevisiae deletion strains, locus YNL153C, strain GIM3, hits give low values",1.04
same,normalized growth,"S. cerevisiae deletion strains, locus YNL209W, strain ssb2, hits give low values",1.02
same,normalized growth,"S. cerevisiae deletion strains, locus YNL233W, strain BNI4, hits give low values",1.02
same,normalized growth,"S. cerevisiae deletion strains, locus YNL248C, strain rpa49, hits give low values",0.972
same,normalized growth,"S. cerevisiae deletion strains, locus YNL250W, strain rad50, hits give low values",0.987
same,normalized growth,"S. cerevisiae deletion strains, locus YNL271C, strain bni1, hits give low values",0.985
same,normalized growth,"S. cerevisiae deletion strains, locus YNL298W, strain CLA4, hits give low values",0.94
same,normalized growth,"S. cerevisiae deletion strains, locus YNL307C, strain MCK1, hits give low values",0.954
same,normalized growth,"S. cerevisiae deletion strains, locus YNL322C, strain KRE1 (second series), hits give low values",1.02
same,normalized growth,"S. cerevisiae deletion strains, locus YNL322C, strain KRE1, hits give low values",1
same,normalized growth,"S. cerevisiae deletion strains, locus YNR049C, strain mso1, hits give low values",1.02
same,normalized growth,"S. cerevisiae deletion strains, locus YNR052C, strain pop2, hits give low values",0.949
same,normalized growth,"S. cerevisiae deletion strains, locus YOL006C, strain TOP1, hits give low values",0.988
same,normalized growth,"S. cerevisiae deletion strains, locus YOL012C, strain htz1",1.93
same,normalized growth,"S. cerevisiae deletion strains, locus YOL147C, strain pex11, hits give low values",0.993
same,normalized growth,"S. cerevisiae deletion strains, locus YOR001W, strain rrp6, hits give low values",1.03
same,normalized growth,"S. cerevisiae deletion strains, locus YOR061W, strain CKA2, hits give low values",0.975
same,normalized growth,"S. cerevisiae deletion strains, locus YOR069W, strain VPS5, hits give low values",0.99
same,normalized growth,"S. cerevisiae deletion strains, locus YOR070C, strain gyp1, hits give low values",1.02
same,normalized growth,"S. cerevisiae deletion strains, locus YOR080W, strain dia2, hits give low values",1.02
same,normalized growth,"S. cerevisiae deletion strains, locus YOR083W, strain WHI5, hits give low values",0.992
same,normalized growth,"S. cerevisiae deletion strains, locus YOR106W, strain vam3, hits give low values",0.998
same,normalized growth,"S. cerevisiae deletion strains, locus YOR136W, strain idh2, hits give low values",0.978
same,normalized growth,"S. cerevisiae deletion strains, locus YOR144C, strain elg1, hits give low values",0.987
same,normalized growth,"S. cerevisiae deletion strains, locus YOR184W, strain ser1, hits give low values",0.872 (active)
same,normalized growth,"S. cerevisiae deletion strains, locus YOR265W, strain rbl2, hits give low values",1.02
same,normalized growth,"S. cerevisiae deletion strains, locus YOR270C, strain vph1, hits give low values",1.02
same,normalized growth,"S. cerevisiae deletion strains, locus YOR290C, strain snf2, hits give low values",1.02
same,normalized growth,"S. cerevisiae deletion strains, locus YOR316C, strain cot1, hits give low values",0.984
same,normalized growth,"S. cerevisiae deletion strains, locus YPL051W, strain arl3, hits give low values",1
same,normalized growth,"S. cerevisiae deletion strains, locus YPL055C, strain LGE1, hits give low values",1.04
same,normalized growth,"S. cerevisiae deletion strains, locus YPL078C, strain atp4, hits give low values",0.982
same,normalized growth,"S. cerevisiae deletion strains, locus YPL106C, strain sse1, hits give low values",1.06
same,normalized growth,"S. cerevisiae deletion strains, locus YPL240C, strain hsp82, hits give low values",1.02
same,normalized growth,"S. cerevisiae deletion strains, locus YPL241C, strain CIN2, hits give low values",0.998
same,normalized growth,"S. cerevisiae deletion strains, locus YPR119W, strain clb2, hits give low values",1
same,normalized growth,"S. cerevisiae deletion strains, locus YPR141C, strain kar3, hits give low values",0.993
same,normalized growth,"S. cerevisiae deletion strains, locus YPR163C, strain tif3, hits give low values",0.993
same,normalized growth,"S. cerevisiae deletion strains, locus YPR167C, strain met16, hits give low values",0.99
same,normalized growth,"S. cerevisiae deletion strains, strain wtn01, hits give low values",0.992
same,normalized growth,"S. cerevisiae strains, strain wild type, hits give low values",0.999
